The values that follow come from PubChem BioAssay.

Each structure is given as a SMILES string. Calls of active or inactive are those of the source.

The nature of assay [1]: small molecules captured by biotinylated probe aFSTL3 – biochemical, small-molecule microarray, fluorescence 635/667, stem cell growth factor project, primary screen (AID 1064).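 Also: measures binding of the biotinylated anti-FSTL3 antibody to printed compounds.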 Conditions: higher = more signal.
The nature of assay [2]: binders from COS7 lysate, DM2A8 probe, primary screen, torsin A project, cell lysate, small-molecule microarray, fluorescence 635/667 (AID 1065). The conditions noted are these: higher = more signal, COS7 lysate expressing mutant human TOR1A.
Assay [3] in a line: small molecules captured by biotinylated probe aFGF2 – biochemical, small-molecule microarray, fluorescence 635/667, stem cell growth factor project, primary screen (AID 1067).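 Also: measures binding of biotinylated aFGF2 protein to printed compounds on slides; z-score merges feature fluorescence and signal-to-noise across triplicate slides.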 Conditions: higher = more signal.
Assay [4] can be described thus: small molecules captured by biotinylated probe aFGF10 – biochemical, small-molecule microarray, fluorescence 635/667, stem cell growth factor project, primary screen (AID 1071).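 Also: score merges 667 nm spot intensity and signal to noise from triplicate slides.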 Conditions: higher = more signal.
Assay [5] concerns the target Neurogenic locus notch homolog protein 2 (Homo sapiens) (UniProt Q04721). Description: small molecules binding Notch2 protein – biochemical, small-molecule microarray, 635 nm fluorescence, stem cell growth factors, primary screen (AID 1073). Conditions: higher = more signal.
Assay [6] concerns the target Pro-neuregulin-1, membrane-bound isoform (Homo sapiens) (UniProt Q02297). Description: small molecules binding neuregulin-1 protein – biochemical, small-molecule microarray, fluorescence 635/667, psychiatric disease protein project, primary screen (AID 1075).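 Also: score combines 667 nm spot fluorescence with signal to noise.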 The conditions noted are these: NRG1 binding, 635 nm fluorescence, higher = more signal.
Assay [7] relates to Neuregulin-1 EGF-like domain. Description: small molecules binding NRG1 EGF domain – biochemical, small-molecule microarray, 635 nm fluorescence, primary screen (AID 1081).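 Also: binding of the protein to compounds printed on small-molecule microarray slides.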 The conditions noted are these: higher = more signal.
Assay [8] can be described thus: FRG1 expression reporter modulators in myotubes – cell-based, C2C12 myotubes, firefly/Renilla luciferase, luminescence, FRG1 inhibition for FSHD, primary screen (AID 1084). Conditions: FRG1 promoter luciferase, higher = more signal, called active from +8 up or from −8 down.
Assay [9] in a line: small molecules captured by biotinylated probe aFST – biochemical, small-molecule microarray, fluorescence 635/667, stem cell growth factor project, primary screen (AID 1086).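 Also: score merges 667 nm fluorescence with signal-to-noise of each printed compound spot.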 The conditions noted are these: higher = more signal.
Assay [10] can be described thus: binders of probe aHhip on microarray, primary screen, stem cell growth factor project, biochemical, small-molecule microarray, fluorescence 635/667 (AID 1087).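 Also: score merges spot fluorescence at 667nm with spot signal to noise ratio.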 Conditions: higher = more signal.
Assay [11] concerns PRMT1 (protein arginine N-methyltransferase 1). In words: small molecules binding arginine methyltransferase PRMT1 – biochemical, small-molecule microarray, 635 nm fluorescence, primary screen (AID 1088).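 Also: binding of Prmt1 protein to compounds spotted on small-molecule microarray slides.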 The conditions noted are these: higher = more signal.
A short description of assay [12]: growth effects on S. cerevisiae YJM789 – YJM789 clinical isolate, OD600, 24 h, basal, primary screen (AID 1089).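 Also: growth of clinical yeast isolate S. cerevisiae YJM 789 seeded 1000 cells per well; test concentration not given here.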 The conditions noted are these: higher = more signal, called active from +8 up or from −8 down.
Assay [13] is described as follows: S. pombe growth modifiers, basal conditions – strain 972, OD600, 24 h, no modulator, primary screen (AID 1090).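 Also: basal condition with compound alone and no growth modifier present; test concentration not given here.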 The conditions noted are these: S. pombe 972 growth, higher = more signal, called active from +8 up or from −8 down.
The nature of assay [14]: budding yeast growth modifiers under rapamycin – strain BY4716, OD600, 96 h, primary screen (AID 1091). Also: test concentration not given here. The conditions noted are these: S. cerevisiae BY4716 + rapamycin, higher = more signal, called active from +8 up or from −8 down.
In assay [15] the target is Torsin-1A-interacting protein 2 (Homo sapiens) (UniProt Q8NFQ8). In words: small molecules binding lysate-expressed LULL1 – cell lysate, human LULL1 lysate, 635/667 nm fluorescence, primary screen (AID 1092).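 Also: probe is lysate of COS7 cells overexpressing human LULL1; score merges per-feature 667 nm fluorescence with signal-to-noise.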 The conditions noted are these: small-molecule microarray, hLULL1 lysate binding, 635 nm fluorescence; higher = more signal.
Chain of Torsin-1A-interacting protein 2 (Homo sapiens) (Q8NFQ8 whole entry, looked up): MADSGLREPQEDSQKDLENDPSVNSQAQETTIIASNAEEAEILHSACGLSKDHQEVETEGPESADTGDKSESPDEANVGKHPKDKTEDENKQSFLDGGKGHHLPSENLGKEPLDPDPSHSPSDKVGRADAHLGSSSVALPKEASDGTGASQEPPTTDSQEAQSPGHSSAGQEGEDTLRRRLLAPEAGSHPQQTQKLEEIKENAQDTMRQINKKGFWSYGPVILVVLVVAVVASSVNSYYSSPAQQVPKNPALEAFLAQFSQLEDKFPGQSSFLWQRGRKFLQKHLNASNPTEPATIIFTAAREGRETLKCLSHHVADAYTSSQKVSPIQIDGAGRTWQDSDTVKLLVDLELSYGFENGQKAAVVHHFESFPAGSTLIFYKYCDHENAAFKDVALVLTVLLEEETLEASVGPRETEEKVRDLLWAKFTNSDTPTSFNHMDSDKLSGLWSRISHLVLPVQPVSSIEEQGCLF
Assay [16] is described as follows: optical density change of DRC41 E. coli – strain DRC41, OD650, 24 h, E. coli filamentation project, primary screen (AID 1093).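 Also: MC1000 strain lacking acrAB efflux and sulA so SOS filamentation is blocked; test concentration not given here.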 The conditions noted are these: E. coli DRC41 growth, higher = more signal, called active from +8 up or from −8 down.
Assay [17] can be described thus: probe aLefty2 binding to arrayed compounds – biochemical, biotinylated probe, 635/667 nm fluorescence, primary screen (AID 1094).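 Also: score merges spot fluorescence near 667 nm with spot signal-to-noise ratio.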 The conditions noted are these: small-molecule microarray, higher = more signal.
Assay [18] has as its system Noggin (protein binding on small-molecule microarray). Description: small molecules binding Noggin protein – biochemical, 635/667 nm fluorescence, primary screen (AID 1095).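 Also: score merges 667 nm feature fluorescence with signal to noise over triplicate slides.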 The conditions noted are these: 635 nm fluorescence, higher = more signal.
Assay [19] concerns the target Neurogenic locus notch homolog protein 3 (Homo sapiens) (UniProt Q9UM47). In words: small molecules binding NOTCH3 protein – biochemical, 635/667 nm fluorescence, primary screen (AID 1096). The conditions noted are these: small-molecule microarray, 635 nm fluorescence, higher = more signal.
Assay [20] can be described thus: probe aEGFR binding to arrayed compounds – biochemical, biotinylated probe, 635/667 nm fluorescence, primary screen (AID 1097).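 Also: probe is a biotinylated anti-EGFR antibody binding compounds printed on slides; score combines fluorescence near 667 nm and signal to noise of each spot.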 The conditions noted are these: small-molecule microarray, higher = more signal.

Chain of Neurogenic locus notch homolog protein 3 (Homo sapiens) (Q9UM47 whole entry, looked up): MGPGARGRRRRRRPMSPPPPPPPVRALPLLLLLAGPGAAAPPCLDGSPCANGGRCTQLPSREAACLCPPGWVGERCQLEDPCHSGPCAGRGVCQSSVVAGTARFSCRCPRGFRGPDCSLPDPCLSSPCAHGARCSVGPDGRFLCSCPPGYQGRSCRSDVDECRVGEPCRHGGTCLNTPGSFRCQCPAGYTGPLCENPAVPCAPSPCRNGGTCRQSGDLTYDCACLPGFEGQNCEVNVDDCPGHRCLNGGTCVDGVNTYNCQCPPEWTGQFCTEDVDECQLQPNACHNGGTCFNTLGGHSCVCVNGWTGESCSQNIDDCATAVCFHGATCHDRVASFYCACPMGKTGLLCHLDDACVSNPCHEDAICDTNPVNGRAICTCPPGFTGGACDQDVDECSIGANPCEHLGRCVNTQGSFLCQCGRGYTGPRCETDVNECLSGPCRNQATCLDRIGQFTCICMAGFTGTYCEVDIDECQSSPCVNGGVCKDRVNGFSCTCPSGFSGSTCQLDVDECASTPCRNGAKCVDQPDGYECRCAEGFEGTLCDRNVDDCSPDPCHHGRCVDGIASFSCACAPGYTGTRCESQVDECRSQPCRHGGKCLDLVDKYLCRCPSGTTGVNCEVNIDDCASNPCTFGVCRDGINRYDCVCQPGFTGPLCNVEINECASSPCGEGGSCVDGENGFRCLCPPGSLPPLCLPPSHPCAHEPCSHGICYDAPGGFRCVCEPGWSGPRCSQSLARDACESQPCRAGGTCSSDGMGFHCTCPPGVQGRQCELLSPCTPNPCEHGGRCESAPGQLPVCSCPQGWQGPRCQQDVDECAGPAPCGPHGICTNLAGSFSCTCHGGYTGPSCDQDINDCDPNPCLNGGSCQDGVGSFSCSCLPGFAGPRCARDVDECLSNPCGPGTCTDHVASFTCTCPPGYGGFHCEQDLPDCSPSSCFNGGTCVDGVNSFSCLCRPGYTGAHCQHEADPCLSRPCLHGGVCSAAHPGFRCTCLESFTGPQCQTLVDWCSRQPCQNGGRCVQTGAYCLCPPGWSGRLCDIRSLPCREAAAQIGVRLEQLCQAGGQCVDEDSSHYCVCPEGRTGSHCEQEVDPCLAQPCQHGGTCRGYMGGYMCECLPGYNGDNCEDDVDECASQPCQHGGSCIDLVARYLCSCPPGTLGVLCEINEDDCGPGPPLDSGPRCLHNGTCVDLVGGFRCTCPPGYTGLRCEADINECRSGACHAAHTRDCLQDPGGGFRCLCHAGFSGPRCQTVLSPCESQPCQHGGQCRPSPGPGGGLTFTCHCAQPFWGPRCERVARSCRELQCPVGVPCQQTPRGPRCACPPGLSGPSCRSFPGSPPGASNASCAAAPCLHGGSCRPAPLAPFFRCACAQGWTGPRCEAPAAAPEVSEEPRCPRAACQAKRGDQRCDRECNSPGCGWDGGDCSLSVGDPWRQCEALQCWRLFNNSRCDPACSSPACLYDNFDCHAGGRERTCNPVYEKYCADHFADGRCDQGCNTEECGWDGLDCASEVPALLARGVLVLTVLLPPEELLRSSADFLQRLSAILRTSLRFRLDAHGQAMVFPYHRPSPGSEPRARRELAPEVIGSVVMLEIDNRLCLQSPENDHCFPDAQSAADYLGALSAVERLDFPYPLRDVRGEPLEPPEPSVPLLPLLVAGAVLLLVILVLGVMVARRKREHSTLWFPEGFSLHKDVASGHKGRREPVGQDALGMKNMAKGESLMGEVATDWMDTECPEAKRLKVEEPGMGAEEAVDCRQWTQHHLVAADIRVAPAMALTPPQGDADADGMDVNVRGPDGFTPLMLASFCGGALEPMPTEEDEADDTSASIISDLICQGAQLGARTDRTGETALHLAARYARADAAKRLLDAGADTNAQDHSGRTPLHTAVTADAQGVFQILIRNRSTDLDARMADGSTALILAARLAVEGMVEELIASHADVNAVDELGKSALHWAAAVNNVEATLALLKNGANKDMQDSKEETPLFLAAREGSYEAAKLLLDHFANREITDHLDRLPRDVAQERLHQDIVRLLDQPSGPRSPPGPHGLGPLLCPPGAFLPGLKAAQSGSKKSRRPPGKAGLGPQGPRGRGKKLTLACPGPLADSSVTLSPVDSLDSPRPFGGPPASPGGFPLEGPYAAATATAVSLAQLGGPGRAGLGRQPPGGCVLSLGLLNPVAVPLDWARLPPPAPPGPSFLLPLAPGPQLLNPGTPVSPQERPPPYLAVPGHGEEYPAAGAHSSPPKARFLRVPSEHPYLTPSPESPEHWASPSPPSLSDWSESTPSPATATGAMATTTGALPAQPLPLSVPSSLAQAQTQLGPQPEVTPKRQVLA
Chain of Pro-neuregulin-1, membrane-bound isoform (Homo sapiens) (Q02297 whole entry, looked up, the tested form may be a part, canonical isoform): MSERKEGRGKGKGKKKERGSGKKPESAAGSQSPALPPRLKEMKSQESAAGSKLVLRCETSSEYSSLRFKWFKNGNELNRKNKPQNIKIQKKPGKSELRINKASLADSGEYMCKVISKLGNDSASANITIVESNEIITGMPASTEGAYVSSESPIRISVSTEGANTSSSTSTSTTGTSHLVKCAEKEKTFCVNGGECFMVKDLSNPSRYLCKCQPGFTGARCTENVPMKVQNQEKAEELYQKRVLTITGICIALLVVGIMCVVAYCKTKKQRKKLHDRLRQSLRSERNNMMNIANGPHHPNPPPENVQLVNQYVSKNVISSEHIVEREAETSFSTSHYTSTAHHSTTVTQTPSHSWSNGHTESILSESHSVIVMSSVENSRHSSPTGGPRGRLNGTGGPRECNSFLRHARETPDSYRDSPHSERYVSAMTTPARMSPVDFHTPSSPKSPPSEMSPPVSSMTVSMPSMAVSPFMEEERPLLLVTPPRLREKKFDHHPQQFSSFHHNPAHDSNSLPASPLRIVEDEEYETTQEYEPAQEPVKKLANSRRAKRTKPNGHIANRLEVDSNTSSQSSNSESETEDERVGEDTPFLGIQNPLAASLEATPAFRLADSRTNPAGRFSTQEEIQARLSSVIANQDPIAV

Regarding `CC(C)=C1C(=O)C(c2ccccc2)=C2CN3C(=O)N(CCc4ccccc4)C(=O)[C@]3(Cc3ccc(F)cc3)[C@H]21`, the composite z-score in assay [1] is 0.565; in [2], -0.65; in [3] it was 0.0547; in [4], -0.247; in [5] it was -1.09; in assay [6], 1.3. Further, the composite z-score worked out at 0.134 in assay [7]; 0.841 in assay [9]; 0.0722 in assay [10]; 1.11 in assay [11]; 2.04 in assay [15]; 0.253 in assay [17]. The composite z-score in assay [18] is -1.25; in assay [19], -1.3; in assay [20], 0.119. Besides, the z-score was -0.0896 (inactive) in assay [8]; -0.129 (inactive) in [12]; -0.0353 (inactive) in assay [13]; 0.135 (inactive) in [14]; -1.7 (inactive) in assay [16].
For `CC(=O)OC[C@H]1O[C@H](CCON=C[C@@H](C)[C@H](OCc2ccccc2)C(C)C)C=C[C@@H]1OC(C)=O`, the composite z-score in assay [1] is -0.567; in assay [2], 0.57; in [3] it was -0.101; in [4], 0.114; in [5], -0.113; in assay [6] it was -0.114. Besides, the composite z-score in [7] was -0.339; in [9], 0.0538; in [10] it was 0.312; in assay [11], 1.12; in assay [15], -0.169; in assay [17] it was -0.138. In addition, the composite z-score in assay [18] was 0.559; in [19], 0.226; in [20], -0.0093. Besides, the z-score in [8] was 0.447 (inactive); in [12], -0.283 (inactive); in [13] it was -0.205 (inactive); in assay [14], -0.3 (inactive); in assay [16], -0.608 (inactive).
`C=CC[C@@H]1C=C[C@H](ON=C(C)CCN2CCc3nc(CC)c(CC)cc3C2)[C@@H](CO)O1`: the composite z-score in [1] is 0.332; in [2] it was 1.43; in [3] it was -0.0593; in assay [4] it was -0.21; in assay [5], 0.0383; in [6], -0.21. Also, the composite z-score was 0.987 in [7]; 0.553 in assay [9]; -0.123 in assay [10]; 1.21 in [11]; 1.07 in [15]; 0.0522 in assay [17]. In addition, the results for the composite z-score in assay [18], in assay [19] and in assay [20] were 0.981, 0.717 and -0.0435, respectively. For the same compound, the z-score in [8] was 2.55 (inactive); in assay [12], -1.12 (inactive); in assay [13], -0.0455 (inactive); in assay [14], -0.384 (inactive); in assay [16], 0.544 (inactive).
As to `CCOC(=O)CCN1C(=O)[C@H]2[C@H]3[C@H](O)C=CC(=O)[C@@H]3CC[C@H]2C1=O`, the composite z-score in [1] is -0.619; in assay [2] it was 0.153; in assay [3], -0.108; in assay [4], 0.408; in assay [5], 0.25; in assay [6] it was 0.262. Moreover, the composite z-score is -0.0122 in [7]; -0.0371 in [9]; -0.374 in assay [10]; 0.0492 in assay [11]; 0.215 in assay [15]; -0.239 in [17]. Further, the composite z-score was found to be 0.641 in [18], 0.629 in [19] and 0.0439 in assay [20]. The z-score was -0.451 (inactive) in assay [8]; 0.595 (inactive) in assay [12]; 0.361 (inactive) in assay [13]; 1.42 (inactive) in assay [14]; 0.399 (inactive) in assay [16].
`C=C(/C(=C/C[C@@H](OC(=O)c1ccncc1)c1ccc(OCCO)cc1)c1cnc2ccccc2c1)C(C)C`: the composite z-score in [1] was -0.342; in [2], -0.0128; in assay [3], -0.186; in [4] it was 0.128; in assay [5], 0.772; in assay [6] it was 0.562. The composite z-score in assay [7] was 0.694; in [9], 0.201; in assay [10], 0.0206; in [11] it was 1.55; in assay [15], 0.65; in assay [17] it was -0.0262. In addition, the composite z-score in assay [18] is 1.65; in [19], 1.07; in assay [20], -0.0949. The z-score in assay [8] is -2.27 (inactive); in [12], -24.8 (active); in [13] it was -20.4 (active); in [14], -4.32 (inactive); in assay [16], 1.23 (inactive).
